This note sets out measurements from the OligoGym collection.
Further: reference of the scale not given here.

The target of the first assay is CMPK2. Briefly: pooled miR-30 sensor sort-seq; sequence = guide strand. As to conditions: shRNA.
In turn, TTCTTCCCTGGTCTTCTCCATG showed a sensor-assay potency score (higher = more potent) of -1.63. As for TGACTTTAAGAGGACAGCCTTA, the sensor-assay potency score (higher = more potent) was -1.08. Same read-out and setting: the value for TCCTTCGATGGCAACAACCTGG was -1.1; that for TCAAGTTCTGCTTCTTCCCTGG was 0.42; that for TTTTGGGCACTGGTCGACCAGG was -1.61.

The sequence TTCATCATCAAAGATCTTCCTC gave a sensor-assay potency score (higher = more potent) of 0.515. On to TTGACGAAACACACTGTTGGCC, for which the sensor-assay potency score (higher = more potent) was -0.221. Sequence TTTGACGAAACACACTGTTGGC showed a sensor-assay potency score (higher = more potent) of -0.342.

The sequence TACCTGTCTACAATCACAGGAG returned a sensor-assay potency score (higher = more potent) of 0.285. The sequence TTTCAAACAACATCTAATCTAG showed a sensor-assay potency score (higher = more potent) of -0.108.

Take TAATACCGTCTGCAGGACCTTT: the sensor-assay potency score (higher = more potent) was -1.41. The sequence TGGTAGGACATTTCTACCTTTT yielded a sensor-assay potency score (higher = more potent) of -1.68.

The target of another assay is CMYA5. The assay is described as above. As to conditions: shRNA.
In turn, TTTCTAACACTAGATTTCCTTC came in with a sensor-assay potency score (higher = more potent) of -0.717. On to TTCACTTTCTTCCTGATCGATT, for which the sensor-assay potency score (higher = more potent) is -0.264.

For TTAACATCTGGTCACTTCTTGC, the sensor-assay potency score (higher = more potent) was -0.814. In the case of TATGACTTCTCTTTCTCCGTGG, the sensor-assay potency score (higher = more potent) was determined as 0.895. In turn, TGAATCAATGACATCTTCCTTG returned a sensor-assay potency score (higher = more potent) of 0.597. Sequence TAACACTAGATTTCCTTCCTGA showed a sensor-assay potency score (higher = more potent) of 0.81.

As to TTTTTCTTCACTGTGATCTGGC, the sensor-assay potency score (higher = more potent) was determined as 0.846.

In turn, TAATACTAGATTTCCTTCCTGA displayed a sensor-assay potency score (higher = more potent) of 0.791.
